EWS-Fli block = inhibitors of EWS/Fli oncoprotein transcriptional activity | A673 NR0B1-luciferase reporter, viability-normalised | inhibition, % at 12.6 µM | 0.67% of 350,000 active | AID 651661;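 active means mean inhibition of at least 50% after viability correction, with every replicate also passing that limit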;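 further: firefly luciferase signal divided by Alamar Blue viability fluorescence both relative to DMSO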
LMP1 NFkB inh = reduces LMP1-driven NF-kappaB luciferase signal; LMP1-induced NF-kappaB luciferase reporter cells, luminescence; inhibition, % at 12.5 µM; 0.69% of 350,000 active; AID 504558; in the data active means inhibition above about 41%;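 further: 0% = neutral control wells and 100% = reference inhibitor control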
TRPM1 prom inh = MITF TRPM1 promoter inhibition in SK-MEL-5 cells | SK-MEL-5 TRPM1 promoter luciferase, 24 h | inhibition, % at 12.5 µM | 0.83% of 330,000 active;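 active means mean inhibition across replicates of 60% or more, whatever share of single replicates reaches that level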
PAX8 inh HTS = lowers PAX8-driven luciferase in RMG-I cells. RMG-I TPO-luciferase reporter, SteadyGlo, 24 h. inhibition, % at 12.6 µM. 1.2% of 360,000 active. AID 652154;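 active means mean replicate inhibition at least 60% with every replicate also reaching 60%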;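 further: luciferase light reporting Pax8 driven TPO promoter activity; plate controls were median of neutral control wells for no effect and mitoxantrone controls for full effect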
LGR2 inh = inhibitors of bursicon-induced Drosophila LGR2 receptor cAMP signaling. HEK293 LGR2, CRE-luciferase, bursicon-stimulated, 4 h. inhibition, % at 9.99 µM. 0.35% of 380,000 active. AID 720647;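 active means drop in luminescence signal, shown as inhibition above about 50% in the replicate tests, limit read from the data, passing the limit was not always enough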;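 further: agonist challenge used bursicon conditioned medium at about half maximal strength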
Shn3 inh set2 = inhibitors of Schnurri-3 3'UTR reporter in osteoblasts; AID 588674; inhibition, % at 12.5 µM; Clone20 osteoblast Shn3 3'UTR firefly luciferase, 24 h; 0.52% of 360,000 active;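 active means mean inhibition of at least 75% with every replicate also reaching 75%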;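 further: 0% = median of neutral control wells and 100% = pilot-screen positive control compound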
The depositor's hits bear a star; ? = inconclusive; nt = no result shown. The list is not random: actives were taken first. Their share in the collection is about 2.2%.

SMILES	EWS-Fli block	LMP1 NFkB inh	TRPM1 prom inh	PAX8 inh HTS	LGR2 inh	Shn3 inh set2
O=C(NC1Cc2ccccc2C1)[C@@H]1N[C@@H]2c3ccc(C4=CCCCC4)c(=O)n3C[C@@H]2[C@H]1CO	4	nt	nt	10	14	nt
Nc1c(-c2ccccc2)nc(Cl)nc1-c1ccccc1	nt	2	-3	-11	nt	1
C#CCOCCOCCOCCNc1nc(N2CCN(C(=O)CCCCCCCCCCNC(=O)[C@H](CCCCN)n3cc(CCCC(=O)O)nn3)CC2)nc(N2CCN(C(=O)CCCCCCCCCCNC(=O)[C@H](CCCN=C(N)N)n3cc(C[C@@H](C)CC)nn3)CC2)n1	nt	-2	30	nt	nt	15
CCOC(=O)N1CCC(NC(=O)c2ccc3c(c2)N=C(C)c2c(C)ccc(C)c2S3)CC1	44	12	59	96*	7	31
COc1ccc(N2C3=C(CC4=C2CC(C)(C)CC4=O)C(=O)CC(C)(C)C3)cc1	46	10	87*	nt	8	-21
O=C(O)c1cccc(N/N=C/c2sc(N3CCOCC3)nc2-c2ccccc2)c1	nt	-35	-35	nt	-115	-29
Cc1nc(-c2ccc(C(=O)Nc3ccc(F)cc3)cc2)cs1	-45	-10	-12	-52	-1	7
Cc1ccc(-n2ncc(Br)c(Br)c2=O)cc1	nt	19	83*	nt	nt	96*
OCC1CCCN(C(=S)Nc2ccc(OC(F)F)cc2)C1 (configuration not stated)	-44	-9	-8	136*	nt	-66
CO[C@H]1CN(C)C(=O)c2ccc(NS(=O)(=O)c3ccc(Cl)cc3)cc2OC[C@@H](C)N(C)C[C@@H]1C	-2	nt	nt	0	-4	nt
O=C(O)c1cccc2c1C(=O)c1ccccc1C2=O	-2	-1	3	-6	11	15
COc1ccc(S(=O)(=O)Nc2ccc3c(c2)[C@@H]2C[C@H](CC(=O)NCC4CC4)O[C@H](CO)[C@@H]2O3)cc1	2	nt	nt	-3	1	nt
CO[C@@H]1CN(C)C(=O)c2cc(NS(=O)(=O)c3ccc(C)cc3)ccc2OC[C@@H](C)NC[C@@H]1C	1	nt	nt	3	2	nt
CC1(C)CSC(=NCc2ccccc2)N1C(=O)c1cccc([N+](=O)[O-])c1	-22	-3	-10	69*	-23	6
CC1CCCC(NCC(O)COC(c2ccc(F)cc2)c2ccc(F)cc2)C1C (configuration not stated)	41	-16	86*	?	9	28
O=C(C[C@@H]1CC[C@@H]2[C@H](COC[C@H](O)CN2Cc2cccc(F)c2)O1)NCC1CCCCC1	-45	nt	nt	-37	-8	nt
Cc1nc(N2CCN(S(=O)(=O)c3ccccc3C#N)CC2)c2c(-c3cccs3)csc2n1	17	4	14	72*	19	27
CCCOC(=O)c1ccc(OCC(O)Cn2c(C)nc3ccccc32)cc1 (configuration not stated)	3	-2	33	-4	-48	89*
COc1ccccc1CNc1nc(NCc2ccc(C(C)C)cc2)c2sccc2n1	4	nt	nt	47	30	88*
O=C(Nc1ccc(C(F)(F)F)cc1)Nc1ccc2c(c1)[C@@H]1C[C@@H](CC(=O)N3CCc4ccccc4C3)O[C@H](CO)[C@@H]1O2	0	nt	nt	76*	4	nt
COc1ccc(S(=O)(=O)Nc2ccc3c(c2)CC(=O)N([C@@H](C)CO)C[C@@H](C)[C@H](CN(C)Cc2ccc(-c4ccccc4)cc2)O3)cc1	-9	nt	nt	95*	21	nt
CCOC(=O)C1(CCOc2ccccc2)CCN(Cc2ccc(OC)c(COC)c2)CC1	25	14	21	30	17	88*
Cn1c(-c2ccccc2)cnc1SCC(=O)N1CCCCC1	nt	66*	45	nt	nt	21
C#CCn1c(S(=O)(=O)Cc2ccccc2Cl)nc(-c2ccccc2)c1-c1ccccc1	nt	-25	14	nt	17	75
CCNC(=O)C[C@H]1CC[C@H]2[C@H](COc3ccc(NC(=O)Nc4cccc(OC)c4)cc3C(=O)N2C)O1	-8	nt	nt	30	4	nt
O=C(N[C@@H]1CC[C@@H](CCNC(=O)c2ccccc2F)O[C@H]1CO)c1ccc2c(c1)OCO2	-3	nt	nt	2	-13	nt
CO[C@@H]1CN(C)C(=O)c2ccc(NC(=O)NC(C)C)cc2OC[C@@H](C)N(CC2CC2)C[C@H]1C	9	nt	nt	4	-13	nt

Bioassay records (PubChem BioAssay)
